# Assay results as given in PubChem BioAssay.
# Records with an inconclusive call do not appear. Calls of active or inactive are those of the source.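 How the source made its calls, unless noted: active means normalized viability below 100% at a tested concentration; inactive means the rest.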
# How the values were obtained:
# [1] = growth inhibition of DIPG glioma cells, dose response, cell-based, SU-DIPG-XVII, MIPE5.0, CellTiter-Glo, qHTS (AID 1347060; cut-off not given, nearly all actives have AC50 up to about 26 µM;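 on AC50: cells exposed to compound for 48 hours before viability readout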); settings: SU-DIPG-XVII viability, CellTiter-Glo ATP luminescence
# [2] = growth inhibition of DIPG glioma cells, dose response, cell-based, SU-DIPG-XIII, MIPE4.0, CellTiter-Glo, qHTS (AID 1347061; cut-off not given, nearly all actives have AC50 up to about 37 µM;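 further: cells exposed to compound for 48 hours before readout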); settings: SU-DIPG-XIII viability, CellTiter-Glo ATP luminescence
# [3] = growth inhibition of DIPG glioma cells, dose response, cell-based, JHH-DIPG-1, MIPE4.0, CellTiter-Glo, qHTS (AID 1347062; cut-off not given, nearly all actives have AC50 up to about 27 µM;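 on AC50: cells exposed to compound for two days before readout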); settings: JHH-DIPG-1 viability, CellTiter-Glo ATP luminescence
# [4] = growth inhibition of DIPG glioma cells, dose response, cell-based, SU-DIPG-IV, MIPE4.0, CellTiter-Glo, qHTS (AID 1347063; cut-off not given, nearly all actives have AC50 up to about 30 µM;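 further: compound exposure lasted 48 hours before the viability readout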); settings: SU-DIPG-IV viability, CellTiter-Glo ATP luminescence
# [5] = viability loss in pontine glioma line – cell-based, SU-DIPG-XXV, MIPE5.0, CellTiter-Glo, qHTS, dose response (AID 1347065; cut-off not given, nearly all actives have AC50 up to about 26 µM;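 further: cells exposed to compound for 48 hours before ATP readout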); settings: CellTiter-Glo ATP luminescence
# [6] = SU-DIPG-VI glioma cell viability, MIPE4.0 library, CellTiter-Glo luminescence, qHTS (AID 1347066; cut-off not given, nearly all actives have AC50 up to about 30 µM;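 further: cells exposed to compound for 48 hours before readout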); settings: CellTiter-Glo ATP luminescence
# [7] = JHH-DIPG-1 glioma cell viability, MIPE5.0 library, CellTiter-Glo luminescence, qHTS (AID 1347067; cut-off not given, nearly all actives have AC50 up to about 26 µM;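 further: cells exposed to compound for 48 hours before readout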); settings: JHH-DIPG-1 glioma viability, CellTiter-Glo ATP luminescence
# [8] = SU-DIPG-XXV glioma cell viability, MIPE5.0 library, qHTS (AID 1347068; cut-off not given, nearly all actives have IC50 up to about 30 µM;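 on IC50: cells exposed to compound for 48 hours before viability readout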)
# [9] = sensitizers of A549 cells to miR-34 induction, primary screen, imaging, A549 dox-inducible miR-34, nuclei and caspase counts (AID 1347080;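 active means compounds whose cell count with miR-34 switched on is under 0.7 times the count with it off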); settings: A549 miR-34 inducible, Hoechst nuclei count, 48 h
# [10] = survival rescue of mitochondrial mutant cells in low glucose, primary screen, MELAS cybrids, Rieske KO mouse fibroblasts, CellTiter-Glo (AID 1508586;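 active means mean z-score across replicates of 1.96 or higher in either the MELAS or the Rieske mutant cell line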;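 further: z relative to plate mean and SD of compound and empty wells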)
# [11] = modifiers of HSF1 nuclear foci, imaging, Selleck Cancer Library (AID 1347162; in the data active means plate-normalised HSF1 focus index below about 0.46); settings: human cells, at 10 µM; SSMD: measured here: HSF1 foci SSMD mean; cell count: measured here: cell number; plate-normalised HSF1 focus index: stronger effect = lower value
# [12] = ovarian cancer cell viability with rucaparib, profiling panel, oncology-focused library, rucaparib conditional (AID 1508598); settings: patient-derived ovarian cancer cells, CellTiter-Glo viability, 144 h, stronger effect = lower value
# [13] = MELAS cybrid survival, CellTiter-Glo 48 h, stronger effect = higher value
# [14] = Rieske KO mouse fibroblast survival, CellTiter-Glo 72 h
structure (smiles),measurement,setting,value
CC(C)n1cnc2c(NCCc3ccc(O)cc3)nc(-c3csc4ccccc34)nc21,AC50,[1],18.6 µM (active)
same,AC50,[2],7.43 µM (active)
same,AC50,[3],18.7 µM (active)
same,AC50,[4],10.5 µM (active)
same,AC50,[5],18.6 µM (active)
same,AC50,[6],20.9 µM (active)
same,AC50,[7],13.2 µM (active)
same,outcome,[8],inactive
same,fold change,"[9]; stronger effect = lower value, cell number ratio, induced over uninduced",0.908 (inactive)
same,fold change,[9]; measured here: relative caspase fold change +Dox/-Dox,0.471
same,cell count,"[9]; measured here: total cells with miR-34 induction, stronger effect = lower value",6480
same,cell count,[9]; measured here: total cells without miR-34 induction,7140
same,z-score,[10]; [13],-0.0908 (inactive)
same,z-score,[10]; [14],0.499
Cc1ccc(C(=O)N(CCCN)[C@@H](c2oc3cc(Cl)ccc3c(=O)c2Cc2ccccc2)C(C)C)cc1,AC50,[1],0.0332 µM (active)
same,outcome,[2],inactive
same,AC50,[3],14.8 µM (active)
same,AC50,[4],29.6 µM (active)
same,AC50,[5],0.0118 µM (active)
same,AC50,[6],8.33 µM (active)
same,AC50,[7],1.66 µM (active)
same,IC50,[8],41.7 nM (active)
same,SSMD,[11],0.849
same,cell count,[11],6430
same,plate-normalised HSF1 focus index,[11],1.05 (inactive)
same,viability,"[12]; at 0.000305 µM, OCI-C5x cells, with rucaparib 10 µM, 100% = cells with rucaparib alone",50.8% (active)
same,viability,"[12]; at 0.000305 µM, OCI-C5x cells, without rucaparib",63.1% (active)
same,viability,"[12]; at 0.000305 µM, OCI-P5x cells, with rucaparib 20 µM, 100% = cells with rucaparib alone",62% (active)
same,viability,"[12]; at 0.000305 µM, OCI-P5x cells, without rucaparib",22.5% (active)
same,viability,"[12]; at 0.00122 µM, OCI-C5x cells, with rucaparib 10 µM, 100% = cells with rucaparib alone",56.4% (active)
same,viability,"[12]; at 0.00122 µM, OCI-C5x cells, without rucaparib",61.8% (active)
same,viability,"[12]; at 0.00122 µM, OCI-P5x cells, with rucaparib 20 µM, 100% = cells with rucaparib alone",50.3% (active)
same,viability,"[12]; at 0.00122 µM, OCI-P5x cells, without rucaparib",19.3% (active)
same,viability,"[12]; at 0.00488 µM, OCI-C5x cells, with rucaparib 10 µM, 100% = cells with rucaparib alone",54.9% (active)
same,viability,"[12]; at 0.00488 µM, OCI-C5x cells, without rucaparib",63.8% (active)
same,viability,"[12]; at 0.00488 µM, OCI-P5x cells, with rucaparib 20 µM, 100% = cells with rucaparib alone",58.3% (active)
same,viability,"[12]; at 0.00488 µM, OCI-P5x cells, without rucaparib",18.4% (active)
same,viability,"[12]; at 0.0195 µM, OCI-C5x cells, with rucaparib 10 µM, 100% = cells with rucaparib alone",57.6% (active)
same,viability,"[12]; at 0.0195 µM, OCI-C5x cells, without rucaparib",55.3% (active)
same,viability,"[12]; at 0.0195 µM, OCI-P5x cells, with rucaparib 20 µM, 100% = cells with rucaparib alone",55.3% (active)
same,viability,"[12]; at 0.0195 µM, OCI-P5x cells, without rucaparib",19.7% (active)
same,viability,"[12]; at 0.0781 µM, OCI-C5x cells, with rucaparib 10 µM, 100% = cells with rucaparib alone",54.6% (active)
same,viability,"[12]; at 0.0781 µM, OCI-C5x cells, without rucaparib",50.1% (active)
same,viability,"[12]; at 0.0781 µM, OCI-P5x cells, with rucaparib 20 µM, 100% = cells with rucaparib alone",51.5% (active)
same,viability,"[12]; at 0.0781 µM, OCI-P5x cells, without rucaparib",20.3% (active)
same,viability,"[12]; at 0.313 µM, OCI-C5x cells, with rucaparib 10 µM, 100% = cells with rucaparib alone",54.9% (active)
same,viability,"[12]; at 0.313 µM, OCI-C5x cells, without rucaparib",50.6% (active)
same,viability,"[12]; at 0.313 µM, OCI-P5x cells, with rucaparib 20 µM, 100% = cells with rucaparib alone",55.7% (active)
same,viability,"[12]; at 0.313 µM, OCI-P5x cells, without rucaparib",19.2% (active)
same,viability,"[12]; at 1.25 µM, OCI-C5x cells, with rucaparib 10 µM, 100% = cells with rucaparib alone",49.2% (active)
same,viability,"[12]; at 1.25 µM, OCI-C5x cells, without rucaparib",49% (active)
same,viability,"[12]; at 1.25 µM, OCI-P5x cells, with rucaparib 20 µM, 100% = cells with rucaparib alone",48.4% (active)
same,viability,"[12]; at 1.25 µM, OCI-P5x cells, without rucaparib",17.8% (active)
same,viability,"[12]; at 5 µM, OCI-C5x cells, with rucaparib 10 µM, 100% = cells with rucaparib alone",4.98% (active)
same,viability,"[12]; at 5 µM, OCI-C5x cells, without rucaparib",4.99% (active)
same,viability,"[12]; at 5 µM, OCI-P5x cells, with rucaparib 20 µM, 100% = cells with rucaparib alone",0.708% (active)
same,viability,"[12]; at 5 µM, OCI-P5x cells, without rucaparib",6.42% (active)
O=C1CCC[C@@H]2[C@H]3CCC[N+]4([O-])CCC[C@@H](CN12)[C@@H]34 (some centres not stated),outcome,[1],inactive
same,outcome,[2],inactive
same,outcome,[3],inactive
same,outcome,[4],inactive
same,outcome,[5],inactive
same,outcome,[6],inactive
same,outcome,[7],inactive
same,outcome,[8],inactive
CC1(C)O[C@@H]2C[C@H]3[C@@H]4CCC5=CC(=O)C=C[C@]5(C)[C@H]4[C@@H](O)C[C@]3(C)[C@]2(C(=O)CO)O1,outcome,[1],inactive
same,outcome,[2],inactive
same,outcome,[3],inactive
same,outcome,[4],inactive
same,outcome,[5],inactive
same,outcome,[6],inactive
same,outcome,[8],inactive
same,z-score,[10]; [13],-0.574 (inactive)
same,z-score,[10]; [14],0.349
NC[C@H]1O[C@H](O[C@@H]2[C@H](O)[C@@H](O[C@H]3O[C@H](CO)[C@@H](O)[C@H](N)[C@H]3O)[C@H](N)C[C@@H]2N)[C@H](O)[C@@H](O)[C@@H]1O,outcome,[1],inactive
same,outcome,[2],inactive
same,outcome,[3],inactive
same,outcome,[4],inactive
same,outcome,[5],inactive
same,outcome,[6],inactive
same,outcome,[7],inactive
same,outcome,[8],inactive
